Test results taken from PubChem BioAssay.
Values joined by “and” are separate entries in the source; they are usually repeats but may differ in a detail not shown here. Equal values may be shown once. A structure can be active in one record and inactive in another. Active and inactive are the calls of the source.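 Rule for the calls, unless noted: active = inhibition at or above 50% relative to wild type and mutant plate controls; inactive = inhibition below 50%.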

Assays:
[1] = inhibitors of TNFa-induced NFkB p65 translocation, primary screen, imaging, HUVEC, MLSMR starter and 10KST1 sets (AID 438;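 active = inhibition above 20% together with a positive visual image hit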;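 note: compound added about 3h40 before a 20 min TNFalpha stimulation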;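 for inhibition: signal is the nuclear over cytoplasmic p65 intensity ratio per well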); conditions: HUVEC TNFa-induced p65 nuclear translocation; cell count: measured here: nuclei count (cytotoxicity indicator), at 2.08 µM; inhibition: at 2 µM, stronger effect = higher value, 0% TNFa-plus-vehicle, 100% no-TNFa wells
[2] = inhibitors of mutant huntingtin aggregation, primary screen, imaging, exon1htt(103Q)mCFP cells, high-content imaging (AID 483;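 active = visual image review flags a hit and inhibition of aggregation exceeds 20%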;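 note: compound exposure lasted 3 days before fixation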;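 for nuclei count: percent of the per-plate median nuclei count of sample wells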); conditions: exon1htt(103Q)mCFP cell line, aggregate imaging, at 2 µM; inhibition of aggregation: stronger effect = higher value; nuclei count: measured here: cell count, toxicity
[3] = inhibitors of E-selectin induction by TNFa, primary screen, imaging, HUVEC, immunofluorescence, MLSMR starter and 10KST1 sets (AID 487;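 active = visually confirmed hit in the image check and inhibition above 20%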;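 for inhibition: signal is fraction of cell area covered by stained E-selectin grains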;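 for nuclei count: 100% = median nuclei count of all wells on the same plate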); conditions: HUVEC TNFalpha-induced E-selectin immunofluorescence imaging, at 2 µM; inhibition: stronger effect = higher value; nuclei count: measured here: cell number, toxicity
[4] = DUSP6 inhibitors restoring Erk phosphorylation by chemical complementation, primary imaging in DUSP6-transfected HeLa (AID 609;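 active = compounds giving at least 50% inhibition in the cell-based MKP-3 phosphatase rescue imaging test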;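 for inhibition: phospho-Erk level distribution per well compared with pooled transfected vehicle control wells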); conditions: HeLa MKP-3 transfected, phospho-Erk imaging KS statistic, at 10 µM, cells stimulated with TPA for 15 min
[5] = molecular target: Dual specificity protein phosphatase 6 (Homo sapiens) (UniProt Q16828); experiment: as above; conditions: HeLa MKP-3 transfected, phospho-Erk imaging KS statistic; at 10 µM; stronger effect = higher value; cells stimulated with TPA for 15 min
[6] = molecular target: Voltage-gated potassium channel subunit beta-2 (Rattus norvegicus) (UniProt P62483); experiment: KvBeta enzyme negative modulators, primary screen, biochemical, NADPH fluorescence (AID 622;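 active = fluorescence slope higher than the sample average by over 3 SD, cut at about -0.22 in these data, passing the limit was not always enough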;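 note: slope of raw intensity against log time taken from 70 to 1610 s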); conditions: recombinant KvBeta, 4-cyanobenzaldehyde reduction, at 10 µM, stronger effect = higher value
[7] = molecular target: Voltage-gated potassium channel subunit beta-2 (Rattus norvegicus) (UniProt P62483); experiment: KvBeta positive modulators, primary screen, biochemical, NADPH fluorescence (AID 623;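 active = NADPH fluorescence slope more negative than the mean of all samples by about 3 SD, 99.7% confidence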;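 note: fluorescence intensity change per second fitted from 20 to 320 s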); conditions: Recombinant KvBeta, NADPH fluorescence decrease slope, 10 min; at 10 µM; stronger effect = lower value
[8] = molecular target: Alpha-2C adrenergic receptor (Homo sapiens) (UniProt P18825); experiment: modulators of alpha2C/GIRK thallium flux, primary screen, cell-based, HEK293 alpha2C/GIRK1/2 (AID 624;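 active = fluorescence slope after compound addition differing from the mean of all screened samples at 99.7% confidence, in either direction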;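 note: slope of fluorescence ratio to pre-addition baseline per second over 15 to 24 s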); conditions: thallium flux BTC fluorescence, at 10 µM, actives lie on both sides
[9] = inhibitors of larval lipid processing in zebrafish, primary screen, whole organism, PED6 fluorescence, gall bladder and intestine (AID 686;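 active = a full or partial loss of lipid-probe fluorescence in the fish gall bladder, intestine or both, judged by eye; inactive = no fluorescence loss, or compound toxic to the fish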;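 note: larvae 5 to 7 days old with five fish per well; signal comes from phospholipase A2 cleavage of quenched PED6 carried via bile; overnight exposure to compound and PED6 before scoring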); conditions: Zebrafish larvae PED6 lipid processing, fluorescence scoring; screened at 20 µM (by protocol)
[10] = inhibitors of Chlamydomonas gravitaxis, primary screen, whole organism, Chlamydomonas reinhardtii, WT vs cilia-less mutant, absorbance, 96-well (AID 463189); conditions: OD600 absorbance, 2 days, at 10 µM, stronger effect = higher value;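 note: 0% = wild type cc124 cells in DMSO and 100% = ciliumless bld1 mutant cells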
[11] = inhibitors of Sendai virus-induced IRF3 signaling, primary screen, TLR/RLR signaling modifier project, cell-based, Sendai virus stimulus, luciferase, 10K MLSCN set (AID 602276;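 active = inhibition at or above 50% at 10 µM; inactive = inhibition below 50%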;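 note: firefly luciferase from ISG56 promoter only with Renilla not read in this screen; 0% = Sendai virus plus DMSO and 100% = medium plus DMSO without virus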); conditions: HEK293 RL24 IRF3 luciferase reporter, at 10 µM, stronger effect = higher value
[12] = inhibitors of poly I:C-induced TLR3 signaling, primary screen, cell-based, poly I:C stimulus, luciferase, 10K MLSCN set (AID 602277;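 active = inhibition of the reporter signal at or above 50%; inactive = inhibition below 50%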); conditions: HEK293-TLR3 RL24 IRF3 luciferase reporter, at 10 µM, stronger effect = higher value
[13] = molecular target: Muscarinic acetylcholine receptor M4 (Homo sapiens) (UniProt P08173); experiment: compounds altering M4/GIRK thallium flux, either direction, primary screen, M4 allosteric agonist project, cell-based, HEK293 M4/GIRK, BTC-AM (AID 625;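 active = fluorescence slope after compound addition differing from the mean of all tested samples at 99.7% confidence, mostly higher but some lower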;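 note: thallium influx through GIRK channels coupled to M4 in HEK293 cells with BTC-AM dye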); conditions: at 10 µM, actives lie on both sides
[14] = measured here: cell density z-score
[15] = measured here: nuclear c-Myc green intensity z-score
[16] = measured here: nuclear pErk red intensity z-score, stronger effect = higher value

Sequence of Alpha-2C adrenergic receptor (Homo sapiens) (P18825 whole entry, looked up): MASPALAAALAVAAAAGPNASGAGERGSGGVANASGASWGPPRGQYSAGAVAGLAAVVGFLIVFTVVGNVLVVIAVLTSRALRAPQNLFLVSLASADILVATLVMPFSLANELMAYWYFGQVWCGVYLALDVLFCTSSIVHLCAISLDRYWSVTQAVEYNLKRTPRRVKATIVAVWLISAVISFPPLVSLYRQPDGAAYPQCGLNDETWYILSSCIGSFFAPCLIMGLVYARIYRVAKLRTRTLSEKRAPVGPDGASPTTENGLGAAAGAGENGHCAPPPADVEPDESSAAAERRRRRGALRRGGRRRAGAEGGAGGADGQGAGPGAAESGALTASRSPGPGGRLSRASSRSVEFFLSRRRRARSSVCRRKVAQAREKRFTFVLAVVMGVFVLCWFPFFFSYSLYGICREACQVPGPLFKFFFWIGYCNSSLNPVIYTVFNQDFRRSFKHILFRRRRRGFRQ
Sequence of Dual specificity protein phosphatase 6 (Homo sapiens) (Q16828 whole entry, looked up): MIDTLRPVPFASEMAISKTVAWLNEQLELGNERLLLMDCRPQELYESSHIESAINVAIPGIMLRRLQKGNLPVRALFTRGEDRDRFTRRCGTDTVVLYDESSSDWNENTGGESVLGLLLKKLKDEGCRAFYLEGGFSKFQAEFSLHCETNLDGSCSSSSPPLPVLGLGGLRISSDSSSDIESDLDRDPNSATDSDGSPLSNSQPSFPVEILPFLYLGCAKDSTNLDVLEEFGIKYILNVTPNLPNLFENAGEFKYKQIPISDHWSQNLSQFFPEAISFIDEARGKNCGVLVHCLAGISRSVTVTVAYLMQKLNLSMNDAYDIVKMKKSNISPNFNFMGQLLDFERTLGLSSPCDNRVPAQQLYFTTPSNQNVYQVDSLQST
Sequence of Voltage-gated potassium channel subunit beta-2 (Rattus norvegicus) (P62483 whole entry, looked up): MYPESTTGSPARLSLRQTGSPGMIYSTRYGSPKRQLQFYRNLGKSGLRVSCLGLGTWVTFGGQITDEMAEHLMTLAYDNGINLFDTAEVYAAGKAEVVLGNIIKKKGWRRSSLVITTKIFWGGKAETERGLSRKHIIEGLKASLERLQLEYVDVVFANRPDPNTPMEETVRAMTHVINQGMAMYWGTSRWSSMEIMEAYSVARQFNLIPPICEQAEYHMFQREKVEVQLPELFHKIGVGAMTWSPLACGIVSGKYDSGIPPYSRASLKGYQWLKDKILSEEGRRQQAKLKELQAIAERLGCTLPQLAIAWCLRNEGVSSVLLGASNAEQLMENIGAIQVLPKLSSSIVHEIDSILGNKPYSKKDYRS
Sequence of Muscarinic acetylcholine receptor M4 (Homo sapiens) (P08173 whole entry, looked up): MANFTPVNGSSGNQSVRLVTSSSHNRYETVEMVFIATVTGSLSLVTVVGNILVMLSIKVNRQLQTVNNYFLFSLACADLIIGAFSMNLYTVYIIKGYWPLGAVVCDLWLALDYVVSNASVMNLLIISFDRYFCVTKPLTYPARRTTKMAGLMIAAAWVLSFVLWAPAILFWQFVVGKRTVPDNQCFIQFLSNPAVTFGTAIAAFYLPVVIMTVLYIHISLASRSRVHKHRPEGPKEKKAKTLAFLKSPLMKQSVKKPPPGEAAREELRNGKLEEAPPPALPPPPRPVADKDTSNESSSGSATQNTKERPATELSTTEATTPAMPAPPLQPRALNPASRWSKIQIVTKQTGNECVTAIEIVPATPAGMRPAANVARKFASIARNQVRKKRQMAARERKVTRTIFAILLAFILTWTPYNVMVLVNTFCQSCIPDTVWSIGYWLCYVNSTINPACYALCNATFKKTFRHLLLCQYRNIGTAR

Structure (SMILES) | cell count [1] | inhibition [1] | inhibition of aggregation [2] | nuclei count [2] | inhibition [3] | nuclei count [3] | z-score [4, 14] | z-score [4, 15] | z-score [4, 16] | inhibition [5] | fluorescence slope [6] | NADPH fluorescence slope [7] | slope [8] | outcome [9] | inhibition [10] | inhibition [11] | inhibition [12] | fluorescence slope [13]
COc1cccc(Cn2c(Oc3ccccc3)nc3c2c(=O)n(C)c(=O)n3C)c1 | 373 | -4.8% (inactive) | 17.7% (inactive) | 87.9% | -67.3% (inactive) | 150% | -0.332 | -0.584 | 0.142 | 1.04% (inactive) | -0.369 (inactive) | -2.2e-05 (inactive) | 0.00481 (inactive) | inactive | 8.33% (inactive) | 19.3% (inactive) | 10.3% (inactive) | 
CCCCc1c(O)nc(SCCN(C)C)n(-c2ccccc2)c1=O | 326 | -8.8% (inactive) | 2.2% (inactive) | 94.9% | -40.2% (inactive) | 96.4% | -1.09 | 2.21 | 0.182 | 12.3% (inactive) | -0.438 (inactive) | -0.000152 (inactive) | 0.00653 (inactive) | inactive | -12.4% (inactive) | 7.92% (inactive) | 1.23% (inactive) | 
CCCc1c(OCCCCc2nn[nH]n2)ccc(C(C)=O)c1O | 599 | -11.6% (inactive) | -9.3% (inactive) | 95.3% | -37.8% (inactive) | 129% | 0.961 | 0.408 | -0.601 | 9.37% (inactive) | -0.458 (inactive) | -4e-05 (inactive) | 0.00468 (inactive) | inactive | -12.8% (inactive) | 15.4% (inactive) | 34.3% (inactive) | 
C[C@]12CCC(=O)C=C1CC[C@@H]1[C@@H]2CC[C@@]2(C)[C@H]1CC[C@]2(O)C(=O)CO | 695 | 0.6% (inactive) | 27.5% (inactive) | 102% | -97.9% (inactive) | 125% | 0.881 | 0.613 | -1.07 | 8% (inactive) | -0.52 (inactive) | -6.8e-05 (inactive) | 0.00434 (inactive) | inactive | -0.27% (inactive) and -16.6% (inactive) | 5.65% (inactive) | 35.1% (inactive) | 
CC(NCCc1ccc(O)cc1)C(O)c1ccc(O)cc1 (stereo not given) | 713 | -4.6% (inactive) | -2.5% (inactive) | 107% | -109% (inactive) | 123% | 0.779 | 0.516 | -1.29 | 1.48% (inactive) | -0.474 (inactive) | -9.7e-05 (inactive) | 0.00504 (inactive) | inactive | 4.91% (inactive) | 7.45% (inactive) | 39.2% (inactive) | 
CC(=O)[C@H]1[C@H](C#N)C[C@H]2[C@@H]3CC=C4C[C@@H](O)CC[C@]4(C)[C@H]3CC[C@@]21C | 645 | -9.3% (inactive) | -4.8% (inactive) | 106% | -91.5% (inactive) | 119% | 0.975 | -0.917 | -0.46 | -2.46% (inactive) | -0.457 (inactive) | -4e-05 (inactive) | 0.00539 (inactive) | inactive | 14.4% (inactive) | 10.7% (inactive) | 42.4% (inactive) | 
CCCCCC(=O)N1CC2(CC)CN(C(=O)CCCCC)CC(CC)(C1)C2=O | 548 | 4.4% (inactive) | 26.5% (inactive) | 90% | -77.8% (inactive) | 117% | 0.465 | -0.132 | -0.254 | 7.42% (inactive) | -0.308 (inactive) | -9.9e-07 (inactive) | 0.00431 (inactive) | inactive | 22.6% (inactive) | 3.77% (inactive) | 34.5% (inactive) | 
CC(NCCC(c1ccccc1)c1ccccc1)c1ccccc1 (stereo not given) | 619 | -0.2% (inactive) | 22.8% (inactive) | 104% | -24.4% (inactive) | 113% | 1.32 | -0.571 | -1.03 | 13.3% (inactive) | -0.492 (inactive) | -8.5e-06 (inactive) | 0.00284 (inactive) | inactive | 59.1% (active) | 28.7% (inactive) | 22.8% (inactive) | 
N=c1ncn(CC(O)CN2CCOCC2)c2nc(N3CCOCC3)[nH]c12 (stereo not given) | 536 | -23.6% (inactive) | 20.3% (inactive) | 88.8% | -90.1% (inactive) | 124% | 0.636 | -1.17 | 0.315 | 17.3% (inactive) | -0.517 (inactive) | -2.5e-05 (inactive) | 0.00808 (inactive) | inactive | 17.5% (inactive) | -19.8% (inactive) | -9.49% (inactive) | 
N#C/C(C(=O)NCc1ccco1)=C1/SC(Cc2ccc(F)cc2)C(=O)N1c1ccccc1 (stereo not given) | 598 | 4.7% (inactive) | -63.4% (inactive) | 75.6% | -13.2% (inactive) | 108% | 0.348 | 0.139 | 0.51 | -2.09% (inactive) | -0.437 (inactive) | -2.8e-05 (inactive) |  | inactive; toxic | -7.54% (inactive) | 11.5% (inactive) | 20.4% (inactive) | 0.00419 (inactive)
CC1=C(C)C(=O)C(CCCCC#CCCCC#CCO)=C(C)C1=O | 531 | 4.4% (inactive) | 9.6% (inactive) | 95.5% | -112% (inactive) | 108% | 0.752 | -0.729 | -1.42 | 19.2% (inactive) | -0.452 (inactive) | -2.1e-05 (inactive) | 0.00343 (inactive) | inactive | -6.32% (inactive) and 57.1% (active) | 14.4% (inactive) | 32.8% (inactive) | 
NC(CO)C(=O)NNCc1ccc(O)c(O)c1O (stereo not given) | 571 | -9.9% (inactive) | -16.9% (inactive) | 117% | -52.2% (inactive) | 124% | 0.364 | 0.175 | -0.65 | 3.45% (inactive) | -0.466 (inactive) | -6.2e-05 (inactive) | 0.00539 (inactive) | inactive | -0.599% (inactive) and -9.6% (inactive) | 8.18% (inactive) | 29.4% (inactive) | 
O=C(O)CCCCCCC1C(=O)NC(=O)N1CCC(O)C1CCCCC1 (stereo not given) | 579 | -9.7% (inactive) | -6.4% (inactive) | 97.8% | -76.1% (inactive) | 116% | -0.528 | -0.266 | 1.03 | -0.493% (inactive) | -0.507 (inactive) | -5.2e-05 (inactive) | 0.00541 (inactive) | inactive | 1.26% (inactive) | 15.9% (inactive) | 36.2% (inactive) | 
OCCN1CCN(CCCN2c3ccccc3Sc3ccc(C(F)(F)F)cc32)CC1 | 606 | 2% (inactive) | 4.9% (inactive) | 91.7% | -56.8% (inactive) | 127% | 0.204 | 0.276 | 0.714 | -10.4% (inactive) | -0.544 (inactive) | -5.6e-05 (inactive) | 0.00393 (inactive) | active; no signal in intestine only | -10.6% (inactive) and 145% (active) | 12.2% (inactive) | 58.3% (active) | 
OCCN1CCN(CCCN2c3ccccc3Sc3ccc(Cl)cc32)CC1 | 705 | -3% (inactive) | -20.6% (inactive) | 109% | -112% (inactive) | 130% | -0.393 | 0.625 | 2.66 | 3.45% (inactive) | -0.46 (inactive) | -5.7e-05 (inactive) | 0.0036 (inactive) | inactive | 3.48% (inactive) and 164% (active) | 17.3% (inactive) | 40.7% (inactive) | 
CC(=O)NS(=O)(=O)c1ccc(N)cc1 | 651 | 7.7% (inactive) | 12.5% (inactive) | 97.6% | -106% (inactive) | 120% | -1.23 | 1.33 | -0.291 | 14.6% (inactive) | -0.508 (inactive) | -4.5e-05 (inactive) | 0.00641 (inactive) | inactive | 46.5% (inactive) | 11.7% (inactive) | 26.8% (inactive) | 
COc1ccc(-c2nnc3sc(-c4c(OC)cccc4OC)nn23)cc1 | 498 | -7.5% (inactive) | 26.2% (inactive) | 28.4% | -176% (inactive) | 131% | -0.466 | -2.13 | -0.0898 | -6.06% (inactive) | -0.435 (inactive) | -0.000139 (inactive) | 0.00691 (inactive) | inactive | 14.7% (inactive) | 11.7% (inactive) | 13% (inactive) | 
COCCCN1C(=O)C(O)=C(C(=O)c2ccco2)C1c1ccc(Br)cc1 (stereo not given) | 417 | -4.6% (inactive) | -13.4% (inactive) | 107% | -25.5% (inactive) | 117% | -1.16 | 0.864 | 0.315 | -4.7% (inactive) | -0.457 (inactive) | 7.2e-06 (inactive) | 0.00512 (inactive) | inactive | 6.25% (inactive) | 23.9% (inactive) | 22.2% (inactive) | 
COC(=O)c1cc(Br)c(=O)n(Cc2cccnc2)c1 | 578 | 3% (inactive) | -10.7% (inactive) | 108% | -15.9% (inactive) | 109% | -0.222 | 1.1 | -1.83 | -3.5% (inactive) | -0.545 (inactive) | -2.2e-05 (inactive) | 0.00588 (inactive) | inactive | -26.1% (inactive) | 9.75% (inactive) | 17.7% (inactive) | 
CCCCC(=O)O[C@]1(C(=O)CO)CC[C@H]2[C@@H]3CCC4=CC(=O)CC[C@]4(C)[C@H]3[C@@H](O)C[C@@]21C | 559 | -9.3% (inactive) | -2.8% (inactive) | 44.6% | -73.8% (inactive) | 120% | -0.284 | -0.0177 | 0.0777 | -0.493% (inactive) | -0.554 (inactive) | -4.6e-05 (inactive) | 0.00469 (inactive) | inactive | 15.5% (inactive) | -1.27% (inactive) | 57.4% (active) | 
